Data as given in PubChem BioAssay AID624330 (Southern Research Specialized Biocontainment Screening …, 2012).
Among all 340,000 compounds or so, about 2,100 (0.62%) were called active.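 How the source made its calls: active means first-screen hits whose inhibition reached a set limit at any dose in the follow-up dose series; inconclusive means inhibition above the set first-screen limit but never retested; inactive means the rest.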 These entries were drawn from the full list. Potency and affinity values are given separately.

Biological target: Rac GTPase-activating protein 1 (Homo sapiens) (UniProt Q9H0H5)
Test: blockers of MgcRacGAP-driven Rac1 GTP hydrolysis – biochemical, ADP Hunter fluorescence, primary and confirmatory, confirmation (AID 624330);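 further: fluorescence reports GDP produced by GAP-driven GTP hydrolysis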
Settings: MgcRacGAP-stimulated Rac1 GTP hydrolysis, at 30 µM, active compounds read high, GST-tagged Rac1 F28L mutant substrate

Chain of Rac GTPase-activating protein 1 (Homo sapiens) (Q9H0H5 whole entry, looked up): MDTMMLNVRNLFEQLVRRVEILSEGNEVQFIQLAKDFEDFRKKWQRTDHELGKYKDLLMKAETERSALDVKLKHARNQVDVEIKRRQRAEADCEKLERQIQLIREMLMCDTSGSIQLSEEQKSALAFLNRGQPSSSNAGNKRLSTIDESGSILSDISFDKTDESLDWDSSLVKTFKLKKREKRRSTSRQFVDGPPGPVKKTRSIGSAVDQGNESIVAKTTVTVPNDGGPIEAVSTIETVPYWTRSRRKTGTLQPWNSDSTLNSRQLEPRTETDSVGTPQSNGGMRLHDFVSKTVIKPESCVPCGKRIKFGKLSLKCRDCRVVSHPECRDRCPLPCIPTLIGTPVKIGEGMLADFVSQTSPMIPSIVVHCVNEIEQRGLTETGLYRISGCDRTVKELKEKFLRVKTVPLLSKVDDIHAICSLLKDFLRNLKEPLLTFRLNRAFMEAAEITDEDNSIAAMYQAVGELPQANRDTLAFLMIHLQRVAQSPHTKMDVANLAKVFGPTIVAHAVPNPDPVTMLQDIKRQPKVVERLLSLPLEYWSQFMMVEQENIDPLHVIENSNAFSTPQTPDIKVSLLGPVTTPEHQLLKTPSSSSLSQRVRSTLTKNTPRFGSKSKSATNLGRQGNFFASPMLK

inhibition, inactive:
CC(=O)N1CCN(C(=O)c2ccc(NS(=O)(=O)c3ccc4c(c3)OCCO4)cc2)CC1 5.18%
COc1ccccc1/C=N/NC(=O)CSc1ccc2ccccc2n1 17.4%
O=C(CSc1ccc2ccccc2n1)N/N=C/c1ccccc1O 4.3%
O=C(CNC(=O)c1ccc(Cl)cc1Cl)NCc1ccccn1 -0.06%
CC1CCN(S(=O)(=O)c2ccc3[nH]c(=O)[nH]c3c2)CC1 6.82%
CC1CCN(S(=O)(=O)c2ccc3ccccc3c2)CC1 1.45%
Cc1ccc2c(c1)N(C(C)C(=O)NCc1ccc3c(c1)OCO3)C(=O)CO2 (stereo not drawn) 11.4%
Cc1ccc(C(=O)COC(=O)c2nc3nccc(C)n3n2)c(C)c1 5.3%
NC(=O)c1cc2ccncc2c2ccccc12 8.91%
CC1NC(C)(C)Cc2c1ccc1ccccc21 (stereo not drawn) 2.36%
CC1CC2(CCCCC2)Nc2ccc3ccccc3c21 (stereo not drawn) 12.5%
Cc1cccc(OCC(=O)NNC(=O)C2CCN(c3ncnc4sc(C)c(C)c34)CC2)c1 12.2%
CNc1nc(Nc2ccc(C(C)=O)cc2)nc(OC(C(F)(F)F)C(F)(F)F)n1 8.39%
COc1ccc(Nc2nc(OC)nc(OC)n2)cc1 14.1%
CCCC(C)NC(=O)CN1C(=O)c2cccc3cccc1c23 (stereo not drawn) 7.54%
CN(CCc1ccccn1)Cc1ccc(Cl)cc1 24%
CN(CCc1ccccn1)Cc1ccc(Cl)c(Cl)c1 27.1%
CCc1ccc(CN(C)CCc2ccccn2)cc1 13.2%
Cc1ccc(CN(C)CCc2ccccn2)cc1 13%
Cc1cccc(CN(C)CCc2ccccn2)c1 9.5%
CN(CCc1ccccn1)Cc1ccc(Cl)cc1Cl 19.1%
COc1ccc(CN(C)Cc2ccccc2)c(OC)c1OC 4.85%
COc1ccc(CCN(C)Cc2ccc(OC)c(OCc3ccccc3)c2)cc1OC 18.3%
CC(C)=CCCC(C)=CCN1C(=O)CN(C)C1=O 4.98%
CC(=O)c1cccc(NC(=O)C(C)OC(=O)CCC2CCCCC2)c1 (stereo not drawn) 1.73%
O=[N+]([O-])c1cccc(/C=N/n2cnnc2)c1O 4.49%
Cc1onc(-c2ccccc2Cl)c1C(=O)NCCCN1CCOCC1 12%
NS(=O)(=O)c1ccc(N/N=C/c2cn(-c3ccccc3)nc2-c2cccs2)cc1 2.12%
CCN(CCCCCCN)c1ccc2c(=O)[nH][nH]c(=O)c2c1 3.58%
Cc1ccc(-n2ncc3c(NNC(=O)c4ccco4)ncnc32)c(C)c1 7.64%
CCc1ccc(C2=NN(CCC(=O)NCC3CCCO3)C(=O)CC2)cc1 (stereo not drawn) 11.8%
CCNC(=S)N(CCc1c(C)[nH]c2ccc(OC)cc12)Cc1cccnc1 12.7%
O=C(NC1CCCCC1)c1sc(=S)n2c1[nH]c(=O)c1ccccc12 10.6%
O=C(NCc1ccccc1)c1ccc2c(=O)[nH]c3c(C(=O)NCC4CCCO4)sc(=S)n3c2c1 (stereo not drawn) 16.2%
Cc1ccccc1Cn1nc(C)c(NC(=O)c2cc(CC(C)C)on2)c1C 9.15%
COc1ccc(NC(=O)c2c(NC(=O)CNCc3ccco3)sc3c2CCC3)cc1 15.6%
COC(=O)c1c(NC(=O)c2ccco2)sc2c1CCC2 15.8%
CC(Sc1nncn1C)C(=O)Nc1nnc(C(C)C)s1 (stereo not drawn) -0.22%
CC(=O)CSc1nnc(NC(=O)CCc2ccccc2)s1 2.89%
CCNC(=S)NNC(=O)c1cc(Br)cs1 11.2%
CCCCn1c(N)c(N(Cc2ccccc2OC)C(=O)C(C)Oc2ccc(F)cc2)c(=O)[nH]c1=O (stereo not drawn) 6.07%
C=CCSc1nnc(NC(=O)CSc2nc(CCC)cc(=O)[nH]2)s1 12.2%
COc1cc(NC(=O)CN2C(=O)NC(C)(CCC(C)C)C2=O)cc(OC)c1 (stereo not drawn) -1.63%
C=CCOC(=O)Nc1c(C(=O)OC)[nH]c2ccc(Cl)cc12 0.34%
COC(=O)c1[nH]c2cc(OC)c(OC)cc2c1NC(=O)c1cccc(OC)c1 10.8%
CCOC(=O)c1[nH]c2ccccc2c1NC(=O)CC -0.8%
CCOC(=O)Nc1c(C(=O)OC)[nH]c2cc(OC)ccc12 8.73%
COC(=O)c1[nH]c2ccc(C)cc2c1NC(=O)Oc1ccccc1 84.7%
C=CCOC(=O)Nc1c(C(=O)OC)[nH]c2ccccc12 13.1%
CCOC(=O)c1[nH]c2ccccc2c1NC(C)=O 2.46%
COC(=O)c1[nH]c2ccccc2c1NC(=O)c1c(F)cccc1F -14.4%
N#Cc1c(/N=C/c2cc(Br)cs2)sc2c1CCC2 14.5%
NC(=O)C[C@@H]1NC(=O)[C@H](CCC(=O)O)NC(=O)c2cc([N+](=O)[O-])cc(I)c2OCC[C@@H](C(N)=O)NC1=O 6.13%
CC1CCN(C(=O)CSc2nnc(-c3cccnc3)o2)CC1 7.43%
Cc1cc(C)nc(NC(=NCCc2c[nH]c3ccccc23)NC(=O)Nc2cccc([N+](=O)[O-])c2)n1 8.14%
Cc1ccc(-c2[nH]ncc2/C=C(\C#N)C(=O)NC2CCCCC2)cc1 6.42%
Cc1cc(C)c(C(=O)N2CCCC(C(=O)c3cc(F)ccc3F)C2)o1 (stereo not drawn) 5.58%
CCOC(=O)c1[nH]c2ccc(OC)cc2c1NC(=O)c1cccc(OC)c1 5.01%
CCOC(=O)c1[nH]c2ccc(F)cc2c1NC(=O)c1ccccc1C(=O)O 66%
CCc1ccc(CN(C)C(=O)c2cc(COc3ccc(OC)cc3Cl)on2)nc1 10.7%
c1ccc2nc(-c3nccs3)ccc2c1 1.49%
Oc1ccc(-c2nccc(-c3cccs3)n2)cc1 9.71%
COc1cc(CCCN2CCNC[C@@H]2C(C)O)cc(OC)c1OC (stereo partly drawn) 3.02%
